# Laboratory results from the antibiotic and cytotoxicity screens of Wong et al. (2023).
# About 3,300 (8.5%) of roughly 39,000 compounds were called active. This excerpt belongs to a sample that is enriched for actives.
# Tested on: HepG2
# Test: cytotoxicity call (relative viability < 0.9)
# Details: 10 µM
row,Structure (SMILES),cytotoxicity call
1,C[C@@H]1CN([C@H](C)CO)C(=O)c2cccc(NC(=O)CCCCCC(=O)Nc3ccccc3N)c2O[C@H]1CN(C)CC1CCCCC1,active
2,C[C@@H]1CN([C@H](C)CO)S(=O)(=O)c2ccc(C#CC3CCCC3)cc2O[C@@H]1CN(C)C(=O)Cc1ccncc1,inactive
3,CC(C)CC#Cc1ccc2c(c1)O[C@@H](CN(C)C(=O)Cc1ccncc1)[C@@H](C)CN([C@H](C)CO)S2(=O)=O,inactive
4,COc1ccc(NC(=O)Nc2ccc3c(c2)C(=O)N([C@@H](C)CO)C[C@H](C)[C@@H](CN(C)Cc2ccncc2)OCCCC[C@@H](C)O3)cc1,active
5,Cc1ccc(S(=O)(=O)N[C@H]2CC[C@H](CC(=O)N3CCC(Cc4ccccc4)CC3)O[C@@H]2CO)cc1,inactive
6,CNC(=O)CN1CCO[C@H]2CN(C(=O)C(C)C)C[C@@H]21,inactive
7,C[C@@H]1CN([C@@H](C)CO)C(=O)Cc2cc(NC(=O)Cn3cnnn3)ccc2O[C@H]1CN(C)S(=O)(=O)c1ccccc1,inactive
8,COc1nc(C#N)nc(N2CCCCC2)n1,inactive
9,O=C(N[C@@H](c1ccccc1)c1ccc2ccccc2n1)C1CCN(Cc2ccc(Cl)c(Cl)c2)CC1,inactive
10,C[C@@H]1CN([C@H](C)CO)C(=O)Cc2cc(NC(=O)c3ccncc3)ccc2O[C@@H]1CN(C)Cc1ccc(-c2ccccc2)cc1,active
11,O=C(N[C@@H]1C=C[C@@H](CC(=O)N2CCOCC2)O[C@@H]1CO)c1ccccn1,inactive
12,COc1ccc(C(=O)NC(CO)(CO)CO)cc1OC,inactive
13,CCc1ccc(/C=C2\SC(=O)N(CCCCCCNC(=O)c3ccccc3Nc3ccc([N+](=O)[O-])c4nonc34)C2=O)cc1,active
14,C[C@H](CO)N1C[C@H](C)[C@H](CN(C)S(=O)(=O)c2ccc(Cl)cc2)OCCCC[C@H](C)Oc2ccc(NC(=O)Nc3cccc4ccccc34)cc2C1=O,inactive
15,COc1ccc(CN(C)C[C@@H]2Oc3ccc(NC(=O)Nc4ccc(C(F)(F)F)cc4)cc3CC(=O)N([C@@H](C)CO)C[C@@H]2C)cc1,inactive
16,CN1C2CCC1CC(OC(=O)c1c[nH]c3ccccc13)C2.Cl (centres undefined),inactive
17,Nc1ccn([C@@H]2C[C@@H](O)[C@H](CO)O2)c(=O)n1,inactive
18,C[C@@H]1CCCCO[C@H](CN(C)Cc2ccccc2)[C@H](C)CN([C@H](C)CO)C(=O)c2cc(NC(=O)NC3CCCCC3)ccc2O1,inactive
19,COc1ccc([C@@H](N)c2ccccc2)cc1,inactive
20,NCCCC[C@@H](N)C(=O)N[C@@H](Cc1c[nH]c2ccccc12)C(=O)N[C@@H](CCCCN)C(=O)O,inactive
21,COc1cc(F)c(F)c(Nc2ccc(I)cc2F)c1NS(=O)(=O)C1(C[C@H](O)CO)CC1,inactive
22,C[C@H]1CN([C@@H](C)CO)C(=O)c2cccc(NC(=O)C3CC3)c2O[C@H]1CN(C)Cc1ccc(-c2ccccc2)cc1,inactive
23,C[C@H](CO)N1C[C@H](C)[C@@H](CN(C)C(=O)Nc2ccc(C(F)(F)F)cc2)OCCCC[C@H](C)Oc2ccc(NC(=O)Cc3ccccc3)cc2C1=O,inactive

row,Structure (SMILES),cytotoxicity call
1,CN1C(=O)c2cc(NC(=O)c3ccc(F)cc3)ccc2OC[C@H]2O[C@H](CC(=O)N3CCOCC3)CC[C@H]21,inactive
2,C[C@@H]1CN([C@@H](C)CO)C(=O)c2cc(NS(=O)(=O)c3cn(C)cn3)ccc2O[C@H]1CN(C)C(=O)Nc1ccc(F)cc1,inactive
3,CC(C)(C)C(=O)OCOP(=O)(COCCn1cnc2c(N)ncnc21)OCOC(=O)C(C)(C)C [listing 2 of 2 here],active
4,C[C@H]1CN([C@@H](C)CO)C(=O)Cc2cc(NC(=O)C3CCCCC3)ccc2O[C@H]1CN(C)Cc1ccc(C(F)(F)F)cc1,inactive
5,CNC[C@H]1Oc2ccc(NC(=O)Cn3cnnn3)cc2CC(=O)N([C@@H](C)CO)C[C@@H]1C,inactive
6,C[C@@H]1CCCCO[C@@H](CN(C)S(C)(=O)=O)[C@H](C)CN([C@@H](C)CO)C(=O)c2cc(NS(=O)(=O)c3ccccc3)ccc2O1,inactive
7,COc1ccc(NC(=O)Nc2ccc3c(c2)C(=O)N([C@@H](C)CO)C[C@H](C)[C@H](CN(C)Cc2ccccc2)OCCCC[C@H](C)O3)cc1,inactive
8,C[C@@H]1CCCCO[C@@H](CN(C)S(=O)(=O)c2ccc(F)cc2)[C@H](C)CN([C@@H](C)CO)C(=O)c2cc(NC(=O)Cc3ccccc3)ccc2O1,inactive
9,CC(C)(C)C(=O)OCOP(=O)(COCCn1cnc2c(N)ncnc21)OCOC(=O)C(C)(C)C [listing 1 of 2 here],active
10,C[C@H]1CN([C@@H](C)CO)C(=O)Cc2cc(NS(=O)(=O)c3ccc(F)cc3)ccc2O[C@H]1CN(C)Cc1ccc(Oc2ccccc2)cc1,active
11,CN(C)C(=O)c1cccc(-c2cccc(-c3nc(C(=O)N4CCCCC4)cc4c3[C@H](CCO)N([S@@](=O)C(C)(C)C)C4)c2)c1,inactive
12,Cc1noc(C)c1S(=O)(=O)N(C)C[C@H]1OCCCC[C@@H](C)Oc2ccc(NC(=O)Nc3ccc(C(F)(F)F)cc3)cc2C(=O)N([C@@H](C)CO)C[C@H]1C,inactive
13,Cc1c(-c2c(-c3ccc(F)o3)sc3ncnc(O[C@H](Cc4ccccc4OCc4ccnn4CC(F)(F)F)C(=O)O)c23)ccc(OCCN2CCN(C)CC2)c1Cl,active
14,O=C(Nc1cc(C(=O)Nc2ccc(S(=O)(=O)O)cc2S(=O)(=O)O)cc(C(=O)Nc2ccc(S(=O)(=O)O)cc2S(=O)(=O)O)c1)Nc1cc(C(=O)Nc2ccc(S(=O)(=O)O)cc2S(=O)(=O)O)cc(C(=O)Nc2ccc(S(=O)(=O)O)cc2S(=O)(=O)O)c1,inactive
15,C[C@@H]1O[C@@H](O[C@H]2[C@H](O)[C@@H](O)[C@H](OC(=O)[C@]34CCC(C)(C)C[C@H]3C3=CC[C@H]5[C@@]6(C)CC[C@H](O[C@@H]7O[C@H](C(=O)O)[C@@H](O)[C@H](O)[C@H]7O)C(C)(C)[C@@H]6CC[C@@]5(C)[C@]3(C)CC4)O[C@@H]2CO)[C@H](O)[C@H](O)[C@H]1O,inactive
16,C[C@H]1CN([C@@H](C)CO)C(=O)c2cccc(NC(=O)Nc3ccc(C(F)(F)F)cc3)c2O[C@@H]1CN(C)Cc1ccc(C(F)(F)F)cc1,active
17,Cc1noc(C)c1S(=O)(=O)Nc1ccc2c(c1)C(=O)N([C@@H](C)CO)C[C@@H](C)[C@H](CN(C)S(C)(=O)=O)OCCCC[C@@H](C)O2,inactive
18,CCOC(=O)OC[C@@H]1[C@@H]2NC(=O)N(C)[C@@]1(COC(=O)NCCCCCC(=O)NO)Oc1ccccc12,inactive
19,CCS(=O)(=O)Nc1ccc2c(c1)C(=O)N(C)C[C@@H](OC)[C@H](C)CN(Cc1cccnc1)[C@H](C)CO2,inactive
20,C[C@@H]1CN([C@H](C)CO)C(=O)Cc2cc(NC(=O)CCCN(C)C)ccc2O[C@@H]1CN(C)Cc1ccc(Oc2ccccc2)cc1,active
21,C[C@@H]1CCCCO[C@H](CN(C)Cc2ccc(C(=O)Nc3ccccc3N)cc2)[C@@H](C)CN([C@H](C)CO)C(=O)c2cc(NS(=O)(=O)c3cccs3)ccc2O1,inactive
22,COc1ccc(NC(=O)N(C)C[C@@H]2OCCCC[C@@H](C)Oc3ccc(NS(=O)(=O)c4ccc(F)cc4)cc3C(=O)N([C@H](C)CO)C[C@H]2C)cc1,inactive
23,COc1ccc(-c2cnc3c(c2)C(=O)N([C@H](C)CO)C[C@@H](C)[C@H](CN(C)C(=O)C2CCOCC2)O3)cc1,inactive

row,Structure (SMILES),cytotoxicity call
1,C[C@H]1CN([C@@H](C)CO)C(=O)c2cc(NC(=O)Nc3cccc4ccccc34)ccc2O[C@H]1CN(C)S(=O)(=O)c1ccc(F)cc1,inactive
2,C[C@@H]1CN([C@@H](C)CO)C(=O)c2cc(NC(=O)Nc3cccc4ccccc34)ccc2O[C@@H](C)CCCCO[C@H]1CN(C)Cc1ccccc1,active
3,O=C(NO)c1cccc(C(=O)N/N=C/[C@H](O)[C@@H](O)[C@H](O)[C@H](O)CO[C@H]2O[C@H](CO)[C@H](O)[C@H](O)[C@H]2O)c1,inactive
4,C[C@H](CO)N1C[C@H](C)[C@@H](CN(C)Cc2ccc(C(F)(F)F)cc2)Oc2ccc(NC(=O)Cc3cn(C)c4ccccc34)cc2CC1=O,inactive
5,C[C@H](CO)N1C[C@H](C)[C@H](CN(C)C(=O)NC2CCCCC2)Oc2ccc(NC(=O)Cn3cnnn3)cc2CC1=O,inactive
6,C[C@@H]1CCCCO[C@@H](CN(C)C(=O)C2CCCCC2)[C@@H](C)CN([C@H](C)CO)C(=O)c2cc(NC(=O)Nc3ccc(C(F)(F)F)cc3)ccc2O1,inactive
7,Cc1noc(C)c1NC(=O)N(C)C[C@H]1OCCCC[C@H](C)Oc2ccc(NC(=O)CCC(F)(F)F)cc2C(=O)N([C@H](C)CO)C[C@@H]1C,inactive
8,CN1CCC[C@H]1CCO,inactive
9,C[C@@H](N)c1nc2c(s1)CCCC2,inactive
10,COc1ccc(NC(=O)Nc2ccc3c(c2)[C@H]2C[C@H](CC(=O)N4CCN(C)CC4)O[C@H](CO)[C@H]2O3)cc1,inactive
11,N[C@H]1[C@H](CCCCC(=O)O)SC[C@@H]1N,inactive
12,C[C@@H]1CN([C@@H](C)CO)C(=O)c2cc(NC(=O)Nc3ccc(F)cc3)ccc2O[C@H]1CN(C)Cc1ccc(Oc2ccccc2)cc1,inactive
13,C[C@@H]1CN([C@@H](C)CO)C(=O)c2cc(NS(=O)(=O)c3cccs3)ccc2O[C@@H](C)CCCCO[C@@H]1CN(C)C(=O)c1ccccc1,inactive
14,CCS(=O)(=O)N1CC[C@]2(CC1)CN([C@@H](CO)c1c2c2ccc(cc2n1C)OC)C(=O)Nc1c(noc1C)C,inactive
15,Cc1noc(C)c1NC(=O)N(C)C[C@@H]1OCCCC[C@@H](C)Oc2ccc(NC(=O)C3CCCCC3)cc2C(=O)N([C@@H](C)CO)C[C@H]1C,inactive
16,C[C@H](CO)N1C[C@H](C)[C@H](CN(C)C(=O)C2CCCCC2)OCCCC[C@H](C)Oc2ccc(NC(=O)Nc3ccc(C(F)(F)F)cc3)cc2C1=O,inactive
17,C[C@@H]1CN([C@H](C)CO)C(=O)c2cccc(NC(=O)Nc3ccc(F)cc3)c2O[C@H]1CN(C)Cc1ccc(C(F)(F)F)cc1,inactive
18,C[C@@H]1CN([C@@H](C)CO)C(=O)c2cc(NC(=O)Nc3ccc(F)cc3)ccc2O[C@@H]1CN(C)Cc1ccc(C(F)(F)F)cc1,active
19,C[C@@H]1CN([C@H](C)CO)C(=O)c2cc(NC(=O)Nc3cccc4ccccc34)ccc2O[C@@H]1CN(C)S(=O)(=O)c1ccc(F)cc1,inactive
20,C[C@@H]1CN([C@@H](C)CO)C(=O)c2cccc(NC(=O)Nc3ccccc3)c2O[C@@H]1CN(C)Cc1ccc(-c2ccccc2)cc1,active
21,C[C@H](CO)N1C[C@H](C)[C@@H](CN(C)Cc2ccc(C(F)(F)F)cc2)Oc2c(NC(=O)Nc3ccccc3)cccc2C1=O,inactive
22,C[C@H](CO)N1C[C@H](C)[C@H](CN(C)Cc2ccc3c(c2)OCO3)Oc2ccc(NS(=O)(=O)c3cn(C)cn3)cc2CC1=O,inactive
23,O=C1CCNCCN1,inactive
